# Publication PMC5540273 (PLoS ONE, 2017)
# Tests used:
# HASPIN = tested on: T1, HASPIN
# T1 construct: gene GSG2
# IKK-beta = tested on: T2, IKK-beta
# T2 construct: gene IKBKB
# IKK-epsilon = tested on: T3, IKK-epsilon
# T3 construct: gene IKBKE
# 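Note: kd values determined as follow-up on hits from a single-replicate KINOMEscan panel screen.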
structure (smiles),measurement,setting,value
CC(C)c1cc(-c2ccc3c(N)n[nH]c3c2)nc(N)n1 [GSK2250882],Kd,HASPIN,0.2 µM
COc1cccc(NC(=O)Nc2ccc(C)c(-c3ccc(C(=O)Nc4ccncc4)cc3)c2)c1 [GSK1398474],Kd,IKK-beta,> 10 µM
FC(F)(F)c1ccccc1-c1cc(-c2c[nH]nc2-c2ccccn2)ccn1 [GW679396],Kd,IKK-epsilon,> 10 µM
COc1ccc(Nc2nccc(N3CCC(NC(=O)C(C)c4ccc(Cl)cc4)CC3)n2)cc1 (centres unmarked) [GSK1379812],Kd,IKK-epsilon,> 10 µM
Cl.Cl.Cl.N#Cc1ccc(CCNc2nccc(-c3cccc(CN4CCNCC4)c3)n2)cc1 [GSK2137462],Kd,INSR,> 10 µM
